Giardia FBPA inh – blocks Giardia fructose-bisphosphate aldolase activity. hit rate 0.71% among 290,000. Potency, µM (highest dose often 59.6 µM), for the others: at the highest dose activity, negative = inhibition, most hits filed as inhibitors. AID 2451. A8B2U2. purified Giardia FBPA; also: potency is read from the fitted curve at half-maximal effect; nearly all actives have a fitted effect of over 55% in size
Target sequence (A8B2U2 whole entry, looked up): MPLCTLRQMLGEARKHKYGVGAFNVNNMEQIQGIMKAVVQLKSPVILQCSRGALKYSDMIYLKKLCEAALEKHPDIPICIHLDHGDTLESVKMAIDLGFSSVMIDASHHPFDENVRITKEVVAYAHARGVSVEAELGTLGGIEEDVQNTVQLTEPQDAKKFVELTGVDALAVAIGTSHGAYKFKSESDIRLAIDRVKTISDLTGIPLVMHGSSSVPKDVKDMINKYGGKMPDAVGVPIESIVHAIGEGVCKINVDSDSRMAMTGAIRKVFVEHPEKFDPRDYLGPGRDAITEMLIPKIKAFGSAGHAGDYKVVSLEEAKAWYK
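Giardia FBPA (40 nM reagent) was preincubated 10 min at RT with compound (up to 57.5 uM final), then substrate plus GAPDH/TPI/NAD/arsenate coupling system with diaphorase/resazurin was added; resorufin fluorescence (525/598 nm) was read after 20 min.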
FMDV antiviral – blocks foot and mouth disease virus; FMDV antiviral cell-based qHTS; Potency, µM (top dose mostly 57.9 µM), for inactives: at the top dose activity change, negative = inhibition, most hits filed as inhibitors; hit rate 1.2% among 410,000; calls by dose curve; tested in HEK293T cells; also: read-out not given here; potency is read from the fitted curve at half-maximal effect; nearly all actives have a fitted effect of over 45% in size
Vaccinia mCherry – inhibitors of vaccinia virus infection (mCherry reporter signal); Vaccinia virus mCherry reporter infection, fluorescence; Potency, µM (highest dose often 36.5 µM), without a hit: top-dose activity change, negative = inhibition, hits mostly inhibitors; hit rate 0.63% among 310,000; calls by dose curve; tested in A549 cells; also: potency is read from the fitted curve at half-maximal effect; nearly all actives have a fitted effect of over 35% in size
HCMV antiviral – human cytomegalovirus inhibition. activity change, negative = inhibition, % at 57.5 µM. hit rate 4.5% among 410,000. HFF cells, HCMV-luciferase reporter, 72 h; active compounds read low; in the data active = activity change below about -60%; inconclusive = no clear call, values can overlap the other calls; inactive = above about -39%
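Human foreskin fibroblasts infected with luciferase-reporter HCMV at MOI 1 PFU/cell, compounds at two doses. Luciferase measured 72 h post infection; normalized to buffer-only basal and Salinomycin (10uM) controls.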
HCV inh – blocks hepatitis C virus; hit rate 3.4% among 340,000; Huh7.5.1 HCVcc-Cre infection, luciferase reporter, 44 h; Potency, µM (top dose mostly 41.8 µM), without a hit: at the highest dose activity change, negative = inhibition, usual class: inhibitors; also: potency is read from the fitted curve at half-maximal effect
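Cells (1,000/well) were plated 4 h before compound, then infected with HCVcc-Cre virus (~0.5 moi). After 44 h further culture, infection was read as luciferase luminescence following a 15 min substrate incubation at room temperature.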
Vaccinia Venus – inhibitors of vaccinia virus (Venus reporter) | Vaccinia virus Venus reporter expression, fluorescence | Potency, µM (doses to about 36.5 µM), inactives show at the highest dose activity change, negative = inhibition, usual class: inhibitors | hit rate 0.46% among 330,000 | AID 720580; calls by dose curve; tested in A549 cells; also: potency is read from the fitted curve at half-maximal effect; nearly all actives have a fitted effect of over 30% in size
An asterisk follows results filed as active; i = inactive; ? = inconclusive; nt = no result given; ! = not confirmed by another sample; [ ] = dose if it differs, or a comment. Compounds with a hit are over-represented: about 7.5% of the library has one in this group of screens. Unless noted, calls follow the shape of the dose curve; as a rule, active = well fitted curve in the direction sought with a large enough effect; inconclusive = small, poorly fitted or top-dose-only effect, or another doubt; inactive = no such curve, though single readings can be large; an effect the other way counts as inactive or inconclusive. % is scaled to controls: 0 for no effect and ±100 for the full control effect.

SMILES	Giardia FBPA inh	FMDV antiviral	Vaccinia mCherry	HCMV antiviral	HCV inh	Vaccinia Venus
C=CCn1c(SCc2ccc(C#N)cc2)nnc1-c1ccccc1	-2%	-22%	nt	-29	13%	nt
N/C(=N\OCc1ccccc1)c1nonc1N	1%	55%	nt	-15	-10%	nt
CC(Oc1ccc(Cl)cc1Cl)c1nc(-c2ccc(NC(=O)c3cccnc3)cc2)no1 (stereo not given)	-20%	28µM*	nt	-72*	11µM*!	?
Cc1ccc(C)c(N2CCN(C(=O)Cn3cnc4nc5c(cc4c3=O)CCCC5)CC2)c1	nt	?	-26%	?	nt	-30%
COc1ccc(NC(=O)c2cc3c(Cl)nc4ccccc4c3s2)cc1OC	5%	?	-10%	-83*	?	-1%
COc1ccc(S(=O)(=O)Nc2cccc3c2O[C@H](CN(C)CC2CCCCC2)[C@@H](C)CN([C@H](C)CO)C3=O)cc1	nt	110%	i	?	0%	-8%
Cc1ccc(C(=O)NC2CCCC2)cc1S(=O)(=O)N1CCCCC1	5%	17%	i	5	?	-19%
CCOc1ccc(NS(=O)(=O)c2ccc(C(=O)NNC(=O)c3ccccc3O)cc2)cc1	nt	-8%	7.1µM*	-5	?	?
CCN(CC)S(=O)(=O)c1cccc(-c2nnc(SCc3nc4ccccc4s3)o2)c1	-1%	0%	nt	-7	7.1µM*	28µM*
Cc1ccc(NC(=O)CC(=O)c2ccc([N+](=O)[O-])cc2)cc1S(=O)(=O)Nc1cccc(Cl)c1	-2%	-20%	nt	?	10µM*	nt
O=C(C#Cc1ccccc1)Nc1ccccc1F	7%	13%	nt	-96*	?	nt
COCCN1C(=O)C(CC(=O)Nc2ccc(C(=O)O)cc2)SC1=Nc1ccccc1 (stereo not given)	2%	-4%	-11%	-17	7%	-5%
CCc1nc2ccc(C)cc2c(C(=O)Oc2cccc3cccnc23)c1C	-11%	0%	nt	-14	?	nt
O=C(Nc1cccc(NC(=O)c2cc([N+](=O)[O-])ccc2Cl)n1)c1cc([N+](=O)[O-])ccc1Cl	nt	13µM*	nt	nt	1.1µM*	nt
O=C(NNC(=O)c1ccccc1O)c1ccc(Cl)c(S(=O)(=O)N2CCc3ccccc32)c1	nt	?	?	-72*	?	?
CCOc1ccc(N2CC(C(=O)Nc3ccc(F)cc3F)CC2=O)cc1 (stereo not given)	-3%	47%	-6%	-102*	9%	-2%
COCCn1c(=O)c(CCc2ccccc2)nc2cnc(Oc3ccc(OC)cc3)nc21	-1%	2%	nt	nt	nt	nt
Cc1ccc(O)c(Nc2c3ccccc3nc3ccccc23)c1	-2%	?	?	-36	10µM*	?
O=C(COc1ccccc1)Nc1ccc2c(c1)Cc1cc(NC(=O)COc3ccccc3)ccc1-2	-2%	-8%	-8%	-80*	?	-12%
Cc1nn2c(=O)cc(COC(=O)C(c3ccccc3)c3ccccc3)nc2s1	nt	-27%	-1%	-9	nt	-3%
COc1ccc(C(=O)Nc2c(N)nc(SCC(=O)c3ccccc3)[nH]c2=O)cc1	nt	-1%	-26%	-1	6%	-14%
O=[N+]([O-])c1ccc(NN=Cc2cc(Br)ccc2O)nc1	nt	7%	?	-100*	?	?
COc1ccc(/C=C2\SC(=S)N(CCCC(=O)NNC(=O)c3ccccc3O)C2=O)cc1	12%	4.5µM*	0%	-75*	?	-19%
COc1cccc(CN(C)C(=O)c2cc(-c3ccc(F)cc3)nc3ccccc23)c1	nt	-27%	-28%	nt	32µM*	-24%
CCN(CC)CCNC(=O)c1cc2c(-c3ccc(Cl)cc3)nn(C)c2s1	-2%	-37%	?	-33	?	?
SMILES	Giardia FBPA inh	FMDV antiviral	Vaccinia mCherry	HCMV antiviral	HCV inh	Vaccinia Venus
S=C1NCN(Cc2cccnc2)CN1Cc1ccccc1	0%	-7%	-7%	13	-12%	-20%
COc1ccc(NC(=O)CCOc2ccccc2F)cc1S(=O)(=O)N1CCCCC1	nt	?	i	-6	13µM*	-1%
O=C(Cn1ccccc1=S)c1ccc(Cl)c(Cl)c1	nt	-18%	i	?	-7%	-28%
CCN(CC)CC(=O)Nc1cccc(S(=O)(=O)N2CCCC2)c1	8%	-12%	-2%	-91*	?	-13%
O=C(CCl)N1N=C(c2ccco2)CC1c1cccs1 (stereo not given)	-6%	?	8.9µM*	nt	?	?
CCOc1ccc(NC(=O)CN(C)C(=O)C2CCN(c3ncnc4sc(C)c(C)c34)CC2)cc1OCC	4%	?	?	-68*	nt	?
Cc1ccc(N2CCN(C(=O)C3CCC(=O)N(Cc4ccc(Cl)cc4)C3)CC2)c(C)c1 (stereo not given)	nt	?	-13%	?	11µM*	-24%
CC1CCN(C(=O)C(C)NCc2ccc(F)cc2)CC1 (stereo not given)	?	0%	-28%	5	3%	-5%
CC(=O)Nc1ccc(NC(=O)C(C)OC(=O)/C=C/c2cn(-c3ccccc3)nc2-c2cccnc2)cc1 (stereo not given)	3%	?	13µM*	-94*	?	?
COCC(C)N1CC(O)=C(c2nc(-c3ccc(Cl)cc3)cs2)C1=N (stereo not given)	1%	-24%	-24%	-37	?	-25%
Cc1cccc(C)c1NC(=O)C1CCCN1S(=O)(=O)c1ccc2c(c1)n(C)c(=O)c(=O)n2C (stereo not given)	-16%	-15%	-5%	nt	20%	-1%
c1ccc2sc(-c3cc4c(c(OC5CCOC5)c3)OCCN(Cc3cccn3-c3nccs3)C4)nc2c1 (stereo not given)	nt	-7%	-12%	nt	nt	-5%
O=C(Cn1ncc2c([nH]c3ccccc32)c1=O)N1CCOCC1	-5%	-11%	nt	24	12%	nt
CC(=NNC(=S)Nc1cccc(Cl)c1)c1ccccn1	nt	-9%	2.8µM*	-97*	?	?
CCCCNc1ncnc2c1cnn2-c1ccc(Cl)cc1	-14%	-9%	-10%	105	10µM*	-21%
CN(CC(=O)Nc1ccc(F)c(F)c1F)C(=O)c1cc(-c2ccncc2)nc2ccccc12	nt	-15%	-20%	-13	?	-16%
COC(=O)CNC(c1ccccc1)c1cc(Br)ccc1NC(C)=O (stereo not given)	8%	0%	6%	-26	4%	5%
Cn1cnc(CCNC(=O)[C@@H]2[C@@H](CO)[C@@H]3Cn4c(cccc4=O)[C@H]2N3C(=O)Nc2ccccc2)c1	nt	nt	nt	-6	nt	nt
Cc1ccc(C(=O)NNC(=O)c2ccccc2O)cc1S(=O)(=O)N1CCCCC1	nt	6%	-16%	-29	13µM*	?
CN1CCCCC1(C)C(=O)NCc1cc(Cl)ccc1F (stereo not given)	nt	-12%	i	-10	nt	-13%
CC(C)c1nc(N2CCOCC2)c(C#N)c2c1CCCC2	14%	?	nt	?	7.1µM*	nt
CCC(C)n1c(=O)c(C(=O)Nc2ccccc2S(N)(=O)=O)c(O)c2ccccc21 (stereo not given)	-7%	-18%	13µM*	-25	?	?
COc1cccc(NC(=O)C2CCN(S(=O)(=O)c3ccc4c(c3)CC(C)N4C(C)=O)CC2)c1 (stereo not given)	0%	-17%	nt	?	?	nt
CCCCNS(=O)(=O)c1ccc2nc(-c3cccnc3)cc(C(=O)NCCCOC(C)C)c2c1	nt	98%	-9%	-32	nt	-5%
CCCN1CCC(=O)N([C@H](CO)CC(C)C)CC1	-13%	-10%	-8%	-61*	42%	-7%
O=C1c2ccccc2-c2n[nH]c3cccc1c23	-5%	8%	11µM*!	-14	?	-16%

Source: PubChem (National Center for Advancing Translational Sciences (NCATS))
